Where a name gives a salt, the structure may show the parent alone. ± gives the standard deviation of the averaged measurements.
Tested on: mESC LDLR-Dup GFP reporter (SpCas9 MH-deletion repair)
Test: fraction of GFP+ cells relative to DMSO control (fold change); higher = more MH-deletion repair to in-frame LDLR (or more editing)
Conditions: 2 µM; 7 days post-transfection

Structure (SMILES) | fraction of GFP+ cells
O=C(Nc1cccc(Cl)c1)Nc1ncc(CCNc2ncnc3ccsc23)s1 [SNS-314 Mesylate] | 0
CCCC(CCC)C(=O)O [Divalproex Sodium] | 0.742 ± 0.1
O=P(O)(O)C(O)(Cn1ccnc1)P(=O)(O)O [Zoledronic Acid Monohydrate] | 1.07 ± 0.25
CN(C)/N=N/c1[nH]cnc1C(N)=O [Dacarbazine] | 1.01 ± 0.49
O=C1NCCc2[nH]c(-c3ccncc3)cc21 | 1.61 ± 0.078
CN1CCN(Cc2ccc(NC(=O)Nc3ccc(Oc4ccnc(N)n4)cc3)cc2C(F)(F)F)CC1 | 0.335 ± 0.13
O=C(c1ccc(Cl)cc1Cl)n1nnc2ccccc21 | 0.756 ± 0.056
CN(N=O)C(=O)NC1C(O)OC(CO)C(O)C1O (stereo not given) [Streptozotocin (STZ)] | 2.1 ± 0.29
CCN(CC)CCCC(C)Nc1ccnc2cc(Cl)ccc12 (stereo not given) [Chloroquine Phosphate] | 0.703 ± 0.14
CN1CCN(c2c(F)cc3c(=O)c(C(=O)O)cn4c3c2OCN4C)CC1 [Marbofloxacin] | 1.19 ± 0.59
C/C(=C\C(=O)Nc1ccccc1C(=O)O)c1ccc2ccccc2c1 | 0.984 ± 0.45
C=C(C)[C@@H]1CC[C@]2(C(=O)O)CC[C@]3(C)[C@H](CC[C@@H]4[C@@]5(C)CC[C@H](O)C(C)(C)[C@@H]5CC[C@]43C)[C@@H]12 [Betulinic acid] | 0.997 ± 0.13
C[C@@H](CN1CC(=O)NC(=O)C1)N1CC(=O)NC(=O)C1 [Dexrazoxane HCl (ICRF-187, ADR-529)] | 1.05 ± 0.24
COc1cccc2oc(-c3ccccc3)cc(=O)c12 [5-methoxyflavone] | 0.869 ± 0.26
O=c1cc(N2CCOCC2)oc2c(-c3cccc4c3sc3ccccc34)cccc12 | 0.732 ± 0.4
CO[C@H]1/C=C/O[C@@]2(C)Oc3c(C)c(O)c4c(O)c(c(/C=N/N5CCN(C)CC5)c(O)c4c3C2=O)NC(=O)/C(C)=C\C=C\[C@H](C)[C@H](O)[C@@H](C)[C@@H](O)[C@@H](C)[C@H](OC(C)=O)[C@@H]1C [Rifampin] | 2.38 ± 0.52
Cc1cnc(NC(=O)Nc2cc(Br)c(C)cc2OC[C@@H]2CNCCO2)cn1 | 1.14 ± 0.08
NS(=O)(=O)C#Cc1ccccc1 | 1.11 ± 0.052
COc1c(N2C[C@@H]3CCCN[C@@H]3C2)c(F)cc2c(=O)c(C(=O)O)cn(C3CC3)c12 [Moxifloxacin HCl] | 0.624 ± 0.29
Cc1cccc(Nc2cc(Cl)nc(SCC(=O)O)n2)c1C | 1.56 ± 0.58

Structure (SMILES) | fraction of GFP+ cells
Cc1cnc(-c2ccccc2C(C)C)nc1NCc1ccc(-n2ccnn2)cc1 | 0.373 ± 0.22
O=C1C[C@@H](c2ccc(O)cc2)Oc2cc(O)cc(O)c21 [Naringenin] | 0.997 ± 0.18
Nc1nc(OCC2CCCCC2)c2[nH]cnc2n1 | 0.88 ± 0.14
Nc1nc(Nc2ccc(S(N)(=O)=O)cc2)nn1C(=O)c1c(F)cccc1F | 1 ± 0.15
C[C@H](CN(C)C)Oc1nc(Nc2cc3cccc(Cl)c3cn2)cnc1C#N | 1.28 ± 0.15
CN(C)C(=O)c1cc2cnc(Nc3ccc(N4CCNCC4)cn3)nc2n1C1CCCC1 [Ribociclib (LEE011)] | 1.04 ± 0.21
Cc1c(C)c2c(c(C)c1O)CCC(C)(COc1ccc(CC3SC(=O)NC3=O)cc1)O2 (stereo not given) [Troglitazone (CS-045)] | 1.34 ± 0.24
O=C(O)C(Cc1ccccc1[N+](=O)[O-])=NNc1nc(-c2ccc(Cl)c(Cl)c2)cs1 (mixture of isomers) | 1.15 ± 0.48
O=C(CCCCCCNC(=O)c1cnc(N(c2ccccc2)c2ccccc2)nc1)NO [Ricolinostat (ACY-1215)] | 0.968 ± 0.11
N#CSc1cc(SC#N)c(N)nc1N | 1.23 ± 0.14
O=NN(CCCl)C(=O)NC1CCCCC1 [Lomustine] | 1.11 ± 0.11
CN(Cc1cnc2nc(N)nc(N)c2n1)c1ccc(C(=O)N[C@@H](CCC(=O)O)C(=O)O)cc1 [Methotrexate] | 1.53 ± 0.28
C[C@H]1COc2c(N3CCN(C)CC3)c(F)cc3c(=O)c(C(=O)O)cn1c23 [Levofloxacin] | 0.954 ± 0.01
CC1=CC(=O)c2ccccc2C1=O [Menadione] | 1.27 ± 0.36
CO[C@@H]1[C@@H](OC(N)=O)[C@@H](O)[C@H](Oc2ccc3c(O)c(NC(=O)c4ccc(O)c(CC=C(C)C)c4)c(=O)oc3c2C)OC1(C)C [Novobiocin Sodium] | 1.09 ± 0.072
CN1CCCC(n2nc(Cc3ccc(Cl)cc3)c3ccccc3c2=O)CC1 (stereo not given) [Azelastine HCl] | 0.868 ± 0.11
CC(C)OC(=O)C(C)(C)Oc1ccc(C(=O)c2ccc(Cl)cc2)cc1 [Fenofibrate] | 1.96 ± 0.19
CN(C)CC(=O)Nc1ccc2[nH]c(=O)c3ccccc3c2c1 | 1.02 ± 0.06
CSc1ccc(C(=O)/C=C/c2cc(C)c(OC(C)(C)C(=O)O)c(C)c2)cc1 [Elafibranor] | 1.63 ± 0.59
CCCCCCCCC/C(=C\C1=C(C)C(=O)C(OC)=C(OC)C1=O)C(=O)O | 1.19 ± 0.5
